The full ranking holds about 2,900 compounds; the median of “IRF Lucia reporter activity, fold change vs agonist alone” is about 0.9, and the highest 2% start at about 2.8. The sample holds the highest values, similar compounds and a random draw of the others, so the mix is not that of the screen.
Experiments:
RAW-Dual [1] = experiment: IRF Lucia reporter activity, fold change vs agonist alone; cytotoxicity flag (confluency mask): not cytotoxic; higher = enhanced IRF activity
In short: (§1)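 RAW-Dual macrophages (50,000 cells/well in DMEM, 384-well plates) received 50 nL of library stock by pin tool, then a PRR agonist 1 h later, and were kept at 37 °C, 5% CO2. After 20 hours, supernatant was read for IRF by QuantiLuc luminescence and for NF-κB by QuantiBlue absorbance at 620 nm. Reporter activity is fold change over agonist-alone wells. Cytotoxic wells had IncuCyte confluency below 70% of agonist controls in both mask sets.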

RAW-Dual [2] = experiment: IRF Lucia reporter activity, fold change vs agonist alone; higher = enhanced IRF activity; conditions: agonist: MPLA (TLR4) […]
In short: as §1

RAW-Dual [3] = experiment: IRF Lucia reporter activity, fold change vs agonist alone; cytotoxicity flag (confluency mask): cytotoxic (confluency <70% of control); higher = enhanced IRF activity
In short: as §1

[4] = agonist: 3'3'-cGAMP (STING) 10 ug/mL
[5] = library stock concentration (final ~1000-fold dilution): 10 mM, cytotoxicity flag (confluency mask): not cytotoxic
[6] = library stock concentration (final ~1000-fold dilution): 10 mM, cytotoxicity flag (confluency mask): cytotoxic (confluency <70% of control)

O=C(CCc1ccc(O)cc1)c1c(O)cccc1OC1OC(CO)C(O)C(O)C1O (centres undefined) (library stock concentration (final ~1000-fold dilution): 10 mM)
IRF Lucia reporter activity (RAW-Dual [1]; [4]): 0.943 | IRF Lucia reporter activity (RAW-Dual [1]; agonist: LPS (TLR4) 0.1 ug/mL): 0.918

O=C(CCc1ccc(O)cc1)c1c(O)cccc1OC1OC(CO)C(O)C(O)C1O (centres undefined)
IRF Lucia reporter activity (RAW-Dual [2]; [5]): 1.01

CC(c1ccc2nccn2c1)n1nnc2ncc(-c3cnn(C)c3)nc21 (centres undefined) (library stock concentration (final ~1000-fold dilution): 10 mM)
IRF Lucia reporter activity (RAW-Dual [1]; [4]): 0.953 | IRF Lucia reporter activity (RAW-Dual [1]; agonist: LPS (TLR4) 0.1 ug/mL): 1.15

CN(C)CCSSCCNC(=O)C1CCN(C(=O)CSc2ccc(Cl)cc2)CC1.O=C(O)C(F)(F)F (library stock concentration (final ~1000-fold dilution): 10 mM)
IRF Lucia reporter activity (RAW-Dual [1]; [4]): 0.396 | IRF Lucia reporter activity (RAW-Dual [1]; agonist: LPS (TLR4) 0.1 ug/mL): 0.778

CN(C)CCSSCCNC(=O)C1CCN(C(=O)CSc2ccc(Cl)cc2)CC1.O=C(O)C(F)(F)F
IRF Lucia reporter activity (RAW-Dual [2]; [5]): 0.751

O=C1OC(COc2ccccc2[N+](=O)[O-])CC1Cc1ccccc1 (centres undefined) (library stock concentration (final ~1000-fold dilution): 10 mM)
IRF Lucia reporter activity (RAW-Dual [1]; [4]): 1.23 | IRF Lucia reporter activity (RAW-Dual [1]; agonist: LPS (TLR4) 0.1 ug/mL): 1.23

O=c1cccccc1O
IRF Lucia reporter activity (RAW-Dual [2]; [5]): 1.24

O=c1cccccc1O (library stock concentration (final ~1000-fold dilution): 10 mM)
IRF Lucia reporter activity (RAW-Dual [1]; [4]): 0.664 | IRF Lucia reporter activity (RAW-Dual [1]; agonist: LPS (TLR4) 0.1 ug/mL): 0.952

NC(=O)c1cc(F)cc2c1C(=O)N(C1CCN(C3CCC(F)(F)CC3)CC1)C2 (library stock concentration (final ~1000-fold dilution): 10 mM)
IRF Lucia reporter activity (RAW-Dual [1]; [4]): 0.94 | IRF Lucia reporter activity (RAW-Dual [1]; agonist: LPS (TLR4) 0.1 ug/mL): 0.923

O=C(Nc1nc2cccc(-c3ccc(CN4CCS(=O)(=O)CC4)cc3)n2n1)C1CC1 (library stock concentration (final ~1000-fold dilution): 10 mM)
IRF Lucia reporter activity (RAW-Dual [1]; [4]): 1.1 | IRF Lucia reporter activity (RAW-Dual [1]; agonist: LPS (TLR4) 0.1 ug/mL): 3.4

CC1(C)CN(C(=O)c2ccc(-c3cccc4nc(NC(=O)C5CC5)nn34)cc2)C1
IRF Lucia reporter activity (RAW-Dual [2]; [5]): 0.713

CC1(C)CN(C(=O)c2ccc(-c3cccc4nc(NC(=O)C5CC5)nn34)cc2)C1 (library stock concentration (final ~1000-fold dilution): 10 mM)
IRF Lucia reporter activity (RAW-Dual [1]; [4]): 0.308 | IRF Lucia reporter activity (RAW-Dual [1]; agonist: LPS (TLR4) 0.1 ug/mL): 0.577

CNCCC=C1c2ccccc2CCc2ccccc21.Cl (library stock concentration (final ~1000-fold dilution): 10 mM)
IRF Lucia reporter activity (RAW-Dual [3]; [4]): 0.464 | IRF Lucia reporter activity (RAW-Dual [3]; agonist: LPS (TLR4) 0.1 ug/mL): 1.52

CNCCC=C1c2ccccc2CCc2ccccc21.Cl
IRF Lucia reporter activity (RAW-Dual [2]; [6]): 1.38

CN(C)c1ccc(O)c2c1CC1CC3C(N(C)C)C(O)=C(C(N)=O)C(=O)C3(O)C(O)=C1C2=O.Cl (centres undefined) (library stock concentration (final ~1000-fold dilution): 2 mM water)
IRF Lucia reporter activity (RAW-Dual [1]; [4]): 1.09 | IRF Lucia reporter activity (RAW-Dual [1]; agonist: LPS (TLR4) 0.1 ug/mL): 0.851

CN(C)c1ccc(O)c2c1CC1CC3C(N(C)C)C(O)=C(C(N)=O)C(=O)C3(O)C(O)=C1C2=O.Cl (centres undefined)
IRF Lucia reporter activity (RAW-Dual [2]; library stock concentration (final ~1000-fold dilution): 2 mM water, cytotoxicity flag (confluency mask): not cytotoxic): 1.28

Cc1sc2c(c1C)C(c1ccc(Cl)cc1)=N[C@@H](CC(=O)NCCCCCCCCNC(=O)COc1cccc3c1C(=O)N(C1CCC(=O)NC1=O)C3=O)c1nnc(C)n1-2 (some centres undefined) (library stock concentration (final ~1000-fold dilution): 10 mM)
IRF Lucia reporter activity (RAW-Dual [3]; [4]): 0.189 | IRF Lucia reporter activity (RAW-Dual [3]; agonist: LPS (TLR4) 0.1 ug/mL): 0.244

CC(C)(O)c1ccccc1CCC(SCC1(CC(=O)O)CC1)c1cccc(/C=C/c2ccc3ccc(Cl)cc3n2)c1 (centres undefined) (library stock concentration (final ~1000-fold dilution): 10 mM)
IRF Lucia reporter activity (RAW-Dual [3]; [4]): 0.492 | IRF Lucia reporter activity (RAW-Dual [3]; agonist: LPS (TLR4) 0.1 ug/mL): 1.52

CC(C)(O)c1ccccc1CCC(SCC1(CC(=O)O)CC1)c1cccc(/C=C/c2ccc3ccc(Cl)cc3n2)c1 (centres undefined)
IRF Lucia reporter activity (RAW-Dual [2]; [6]): 0.73

CCOC(=O)CCNc1cc(N2CCc3ccccc3CC2)nc(-c2ccccn2)n1.Cl (library stock concentration (final ~1000-fold dilution): 10 mM)
IRF Lucia reporter activity (RAW-Dual [1]; [4]): 1.03 | IRF Lucia reporter activity (RAW-Dual [1]; agonist: LPS (TLR4) 0.1 ug/mL): 1.04

CCOC(=O)CCNc1cc(N2CCc3ccccc3CC2)nc(-c2ccccn2)n1.Cl
IRF Lucia reporter activity (RAW-Dual [2]; [5]): 1

Cc1cccc(/C=N/Nc2cc(N3CCOCC3)nc(OCCc3ccccn3)n2)c1
IRF Lucia reporter activity (RAW-Dual [2]; [5]): 3.08

Cc1cccc(/C=N/Nc2cc(N3CCOCC3)nc(OCCc3ccccn3)n2)c1 (library stock concentration (final ~1000-fold dilution): 10 mM)
IRF Lucia reporter activity (RAW-Dual [1]; [4]): 0.326 | IRF Lucia reporter activity (RAW-Dual [1]; agonist: LPS (TLR4) 0.1 ug/mL): 2.84

CCC(NC(=O)C(C)NC)C(=O)N1CC(O)CC1Cc1c(-c2[nH]c3cc(F)ccc3c2CC2CC(O)CN2C(=O)C(CC)NC(=O)C(C)NC)[nH]c2cc(F)ccc12 (centres undefined)
IRF Lucia reporter activity (RAW-Dual [2]; [5]): 0.519

CCC(NC(=O)C(C)NC)C(=O)N1CC(O)CC1Cc1c(-c2[nH]c3cc(F)ccc3c2CC2CC(O)CN2C(=O)C(CC)NC(=O)C(C)NC)[nH]c2cc(F)ccc12 (centres undefined) (library stock concentration (final ~1000-fold dilution): 10 mM)
IRF Lucia reporter activity (RAW-Dual [1]; [4]): 0.626 | IRF Lucia reporter activity (RAW-Dual [1]; agonist: LPS (TLR4) 0.1 ug/mL): 0.632

Cc1ccc(CN(CC(O)COc2cccc3[nH]ccc23)C(C)(C)C)cc1 (centres undefined) (library stock concentration (final ~1000-fold dilution): 10 mM)
IRF Lucia reporter activity (RAW-Dual [3]; [4]): 0.837 | IRF Lucia reporter activity (RAW-Dual [3]; agonist: LPS (TLR4) 0.1 ug/mL): 1.9

Cc1cc(C(C)Nc2ccccc2C(=O)O)c2nc(N3CCOCC3)cc(=O)n2c1 (centres undefined) (library stock concentration (final ~1000-fold dilution): 10 mM)
IRF Lucia reporter activity (RAW-Dual [1]; [4]): 1 | IRF Lucia reporter activity (RAW-Dual [1]; agonist: LPS (TLR4) 0.1 ug/mL): 1.04

— the supplement of paper PMC10037445
